From PubChem BioAssay (EPA / NIEHS)
Records with an inconclusive call do not appear. Calls of active or inactive are those of the source. How the source made its calls: active means hit-call score of the fitted dose curve at least 0.9, where 1 is the maximum; inconclusive means response in the unintended direction; inactive means score below 0.9.

Test: Tanguay_ZF_120hpf_TR_legacy: (Legacy) Oregon State University Tanguay Lab 120 Hour Post-fertilization zebrafish Assay for Touch Response (AID 2283667)
Method in brief: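 5D WT embryos; static exposure to 120 hpf, 28C, sealed/dark; DMSO 0.64% v/v final. TR scored present/absent; dead embryos excluded. Pos ctrl 5uM trimethyltin chloride.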

Compound | outcome | AC50
Cc1cc(-c2ccc(N)c(C)c2)ccc1N | inactive | –
Cc1cc(O)ccc1Cl | inactive | –
Nn1cnnc1 | inactive | –
O=C(O)C(F)(F)C(F)(F)C(F)(F)C(F)(F)C(F)(F)F | inactive | –
CO/C=C(/C(=O)OC)c1ccccc1COc1cccc(C(F)(F)F)n1 | – | 13.2 µM (active)
Nc1ccc(-c2ccc(N)cc2)cc1 | inactive | –
Cc1cccc(C)c1N | inactive | –
ClC1=C(Cl)[C@]2(Cl)[C@@H]3[C@H]4C[C@H]([C@@H]5O[C@H]45)[C@@H]3[C@@]1(Cl)C2(Cl)Cl | – | 81.5 µM (active)
Oc1ccc(Cl)cc1Cl | inactive | –
Cc1ccccc1[N+](=O)[O-] | inactive | –
CC(C)C(=O)OCC(C)(C)C(OC(=O)C(C)C)C(C)C (stereo unspecified) | inactive | –
